Test results taken from PubChem BioAssay (EPA / NIEHS).
Where “and” joins values, the source holds several entries; their conditions need not be identical. Equal entries are not always repeated. Inconclusive results are not listed. Calls of active or inactive are those of the source. Rule for the calls, unless noted: active = hit-call score of the fitted dose curve at least 0.9, where 1 is the maximum; inconclusive = response in the unintended direction; inactive = score below 0.9.

Columns and labels:
DIO1 (gene 1733) = assay: CCTE_GLTED_hDIO1: CCTE's human Deiodinase 1 (DIO1) Inhibition Assay, Great Lakes Toxicology and Ecology Division (GLTED) Lab (AID 2283987);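 note: isolated human DIO1 enzyme in a cell-free setup rather than cells; enzyme activity read as free iodide liberated from substrate via Sandell-Kolthoff colorimetry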
Outline: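 Chemicals are tested on human DIO1 without cells for 3 h. Uninhibited enzyme frees iodide, which speeds cerium(IV) reduction by arsenic and is read by spectrophotometry.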

[1] = target: Nucleoli Translocation, AR (gene 367) (UniProt P10275); assay: UPITT_HCI_U2OS_AR_TIF2_Nucleoli_Antagonist: University of Pittsburgh U2OS Androgen Receptor-Transcriptional Intermediary Factor 2 (AR-TIF2) Antagonism High Content Imaging Assay for Nucleoli Translocation (AID 2283997)
Chain of Nucleoli Translocation, AR (gene 367) (P10275 whole entry, looked up, the tested form may be a part): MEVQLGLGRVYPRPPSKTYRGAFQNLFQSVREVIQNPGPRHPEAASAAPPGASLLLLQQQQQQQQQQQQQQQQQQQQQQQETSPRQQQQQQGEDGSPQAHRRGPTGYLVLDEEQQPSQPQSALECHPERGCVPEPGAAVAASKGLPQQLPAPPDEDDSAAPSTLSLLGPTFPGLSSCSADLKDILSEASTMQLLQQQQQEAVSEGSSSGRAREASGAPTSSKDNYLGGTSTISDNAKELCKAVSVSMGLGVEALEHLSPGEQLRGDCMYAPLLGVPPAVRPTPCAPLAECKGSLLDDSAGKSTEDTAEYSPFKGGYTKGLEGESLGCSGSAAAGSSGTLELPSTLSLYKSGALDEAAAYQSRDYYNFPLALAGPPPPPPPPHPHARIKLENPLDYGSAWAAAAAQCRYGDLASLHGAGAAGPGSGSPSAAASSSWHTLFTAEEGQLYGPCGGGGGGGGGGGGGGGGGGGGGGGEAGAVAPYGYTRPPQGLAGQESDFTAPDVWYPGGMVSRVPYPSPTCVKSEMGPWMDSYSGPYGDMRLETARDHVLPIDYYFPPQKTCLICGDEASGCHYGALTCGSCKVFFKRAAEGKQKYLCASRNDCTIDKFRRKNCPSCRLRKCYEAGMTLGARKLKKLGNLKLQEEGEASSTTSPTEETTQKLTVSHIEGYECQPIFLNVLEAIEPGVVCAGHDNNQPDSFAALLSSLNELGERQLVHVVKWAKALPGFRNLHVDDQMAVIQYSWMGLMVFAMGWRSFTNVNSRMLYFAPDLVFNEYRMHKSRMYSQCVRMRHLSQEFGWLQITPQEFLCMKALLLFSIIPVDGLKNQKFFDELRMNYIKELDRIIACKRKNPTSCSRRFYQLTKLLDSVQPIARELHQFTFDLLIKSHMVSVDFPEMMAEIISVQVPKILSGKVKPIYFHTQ
Outline: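 U2OS cells expressing RFP-tagged human AR and GFP-tagged TIF2 were imaged by high-content fluorescence microscopy for red AR signal in the nucleolar region. Compounds were screened at 20 uM final (0.2% DMSO), with activity fitted relative to DHT as baseline.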

[2] = target: Nucleoli Translocation, AR (gene 367) (UniProt P10275); assay: UPITT_HCI_U2OS_AR_TIF2_Nucleoli_Agonist: University of Pittsburgh U2OS Androgen Receptor-Transcriptional Intermediary Factor 2 (AR-TIF2) Agonism High Content Imaging Assay for Nucleoli Translocation (AID 2283998)
Outline: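 High-content images quantify nucleolar accumulation of RFP-fused AR in cells also expressing GFP-TIF2; the endpoint is fitted as signal gain versus DMSO controls across final concentrations of 0.195 to 50 uM.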

[3] = target: Ratio of Nucleoli Translocation and Cytoplasm, AR (gene 367) (UniProt P10275); assay: UPITT_HCI_U2OS_AR_TIF2_Nucleoli_Cytoplasm_Ratio_Antagonist: University of Pittsburgh U2OS Androgen Receptor-Transcriptional Intermediary Factor 2 (AR-TIF2) Antagonism High Content Imaging Assay for Ratio of Nucleoli Translocation and Cytoplasm (AID 2283999);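 note: antagonists lower the DHT-driven ratio of nucleolar to cytoplasmic red signal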
Chain of Ratio of Nucleoli Translocation and Cytoplasm, AR (gene 367) (P10275 whole entry, looked up): as the sequence (P10275 whole entry, looked up, the tested form may be a part) above
Outline: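 U2OS cells expressing RFP-tagged human AR and GFP-tagged TIF2; compounds tested at 20 uM final (0.2% DMSO) in primary screen, 0.195–50 uM (0.5% DMSO) for concentration response. Readout: nucleolar-to-cytoplasmic red fluorescence ratio by high-content imaging, fitted relative to DHT.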

[4] = target: Ratio of Nucleoli Translocation and Cytoplasm, AR (gene 367) (UniProt P10275); assay: UPITT_HCI_U2OS_AR_TIF2_Nucleoli_Cytoplasm_Ratio_Agonist: University of Pittsburgh U2OS Androgen Receptor-Transcriptional Intermediary Factor 2 (AR-TIF2) Agonism High Content Imaging Assay for Ratio of Nucleoli Translocation and Cytoplasm (AID 2284000);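 note: hits raise the red nucleolar to cytoplasm ratio above vehicle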
Outline: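 U2OS cells expressing RFP-tagged human AR and GFP-tagged TIF2 were imaged by high-content fluorescence microscopy. The endpoint is the ratio of nucleolar to cytoplasmic red fluorescence, fitted for gain of signal relative to DMSO. Concentration-response spanned 0.195 to 50 uM final (0.5% DMSO).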

[5] = CCTE_Shafer_MEA_acute_spike_number: CCTE's Neural Acute Assay for Total Number of Spikes, Shafer Lab (AID 2284008; active = hit-call score of the fitted dose curve at least 0.9, where 1 is the maximum; inactive = score below 0.9;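 for AC50: curve fitted for decrease in spike count so AC50 reflects inhibitors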)
Outline: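 Using an adaptive detector set to 8x rms noise, spikes were counted in 40-min windows before and after compound addition (0.03-40 uM) to rat cortical networks at 37 C; the well-level change from baseline was analysed relative to DMSO.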

[6] = CCTE_Simmons_MITO_basal_resp_rate: CCTE's HepG2 Seahorse XF Respirometric Screening Assay at Basal Respiratory State, Simmons Lab (AID 2284001; active = hit-call score of the fitted dose curve at least 0.9, where 1 is the maximum; inactive = score below 0.9); settings: actives raise or lower the signal
Outline: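 HepG2 cells were given test chemicals at 7 concentrations, 125 nM to 100 uM final, and oxygen consumption rate was read every 6 min (3 min mix, 3 min measure) over 72 min. Basal-phase OCR was fitted bidirectionally against DMSO.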

[7] = CCTE_Simmons_MITO_max_resp_rate: CCTE's HepG2 Seahorse XF Respirometric Screening Assay at Maximal Respiratory State [uncoupled], Simmons Lab (AID 2284002; active = hit-call score of the fitted dose curve at least 0.9, where 1 is the maximum; inactive = score below 0.9); settings: actives raise or lower the signal
Outline: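 Uncoupled (FCCP) respiration of HepG2 cells served as the endpoint, with measurements at 6-minute intervals across a 72-minute run and compounds dosed at 7 concentrations up to 100 uM final.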

[8] = CCTE_Simmons_MITO_inhib_resp_rate: CCTE's HepG2 Seahorse XF Respirometric Screening Assay at Inhibited Respiratory State [full ETC block], Simmons Lab (AID 2284006; active = hit-call score of the fitted dose curve at least 0.9, where 1 is the maximum; inactive = score below 0.9); settings: actives raise or lower the signal
Outline: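 HepG2 cells on Seahorse XF96; oxygen consumption measured after test compound, then FCCP, then rotenone/antimycin A injections over 72 min. Test chemicals at 7 concentrations, 125 nM–100 uM final. OCR fitted bidirectionally versus DMSO.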

[9] = CCTE_Simmons_MITO_viability: CellTiter-Glo Viability Assessment for CCTE's HepG2 Seahorse XF Respirometric Screening Assay [post-hoc], Simmons Lab (AID 2284007);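 for AC50: cells exposed to chemical for 90 min before the ATP read; actives lower ATP signal relative to DMSO baseline meaning reduced viability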
Outline: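 HepG2 cells from the Seahorse XF respirometry run were exposed 90 min to a 7-point series, 125 nM–100 uM final, DMSO vehicle; ATP content then read by luciferase luminescence. Three biological replicates, technical singles; loss of signal fitted versus DMSO.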

**Q.** For `Cc1cc(=O)[nH]c(=S)[nH]1`, which AC50 (DIO1 (gene 1733)) is on record?
**A.** 16.4 µM (active)

**Q.** With `COc1cc(-c2nc(NC(=O)c3cc4cc(C)cc(C)c4n3CC(=O)O)sc2CCC2CCCCC2)c(OC)cc1Cl` as the compound, how does the AC50 [1] read?
**A.** 11.4 µM (active)

**Q.** And the outcome [2]?
**A.** inactive

**Q.** And the outcome [3]?
**A.** inactive

**Q.** And the outcome [4]?
**A.** inactive

**Q.** For `COc1cc(/C=C/C(=O)CC(=O)/C=C/c2ccc(O)c(OC)c2)ccc1O`, which outcome [2] is on record?
**A.** inactive

**Q.** What about the AC50 [3] of the same compound?
**A.** 5.79 µM (active)

**Q.** And the outcome [4]?
**A.** inactive

**Q.** Which results are given for `COc1cc(C=O)ccc1O`?
**A.** outcome [1]: inactive; outcome [2]: inactive; outcome [3]: inactive

**Q.** For `CCCCCC(=O)O`, which outcome [2] is on record?
**A.** inactive

**Q.** Which outcome [1] does the source give for `Cc1nc(-c2ccc3c(c2)CCN(CCC2CCC(NC(=O)/C=C/c4ccc(F)cc4)CC2)CC3)no1` (stereo unspecified) here?
**A.** inactive

**Q.** And the outcome [2]?
**A.** inactive

**Q.** What about the outcome [3] of the same compound?
**A.** inactive

**Q.** What about the outcome [4] of the same compound?
**A.** inactive

**Q.** Which results are given for `CC(=O)Oc1ccccc1C(=O)O`?
**A.** outcome [2]: inactive; outcome [4]: inactive; outcome [5]: inactive

**Q.** Which AC50 (DIO1 (gene 1733)) does the source give for `CCCc1cc(=O)[nH]c(=S)[nH]1` here?
**A.** 3.82 µM (active) and 5.5 µM (active)

**Q.** What about the outcome [5] of the same compound?
**A.** inactive

**Q.** What does the source list for `Cc1ccccc1Cl`?
**A.** outcome [1]: inactive; outcome [2]: inactive

**Q.** For `CCCCCCCCCCC`, which outcome [1] is on record?
**A.** inactive

**Q.** What about the outcome [4] of the same compound?
**A.** inactive

**Q.** Which results are given for `O=C(O)Cc1ccccc1Nc1c(Cl)cccc1Cl`?
**A.** outcome [1]: inactive; outcome [2]: inactive; outcome [3]: inactive; outcome [4]: inactive

**Q.** With `CCOc1ccc2c(c1)C(C)=CC(C)(C)N2` as the compound, how does the AC50 [1] read?
**A.** 50 µM (active)

**Q.** What about the outcome [2] of the same compound?
**A.** inactive

**Q.** And the outcome [3]?
**A.** inactive

**Q.** What about the outcome [4] of the same compound?
**A.** inactive

**Q.** With `CNC(=O)[C@H]1O[C@@H](n2cnc3c(NCc4cc(Cl)ccc4OCc4cc(C)no4)ncnc32)[C@H](O)[C@@H]1N` as the compound, how does the outcome [1] read?
**A.** inactive

**Q.** What about the outcome [2] of the same compound?
**A.** inactive

**Q.** And the outcome [3]?
**A.** inactive

**Q.** And the outcome [4]?
**A.** inactive

**Q.** Which outcome [1] does the source give for `Cc1ccc(C)c(C)c1` here?
**A.** inactive

**Q.** What about the outcome [2] of the same compound?
**A.** inactive

**Q.** What about the outcome [3] of the same compound?
**A.** inactive

**Q.** What about the outcome [4] of the same compound?
**A.** inactive

**Q.** What does the source list for `Cc1ccc(N(C)C)cc1`?
**A.** outcome [1]: inactive; outcome [2]: inactive; outcome [3]: inactive; outcome [4]: inactive

**Q.** With `Cc1ccc(C)c(O)c1C` as the compound, how does the outcome [1] read?
**A.** inactive

**Q.** And the outcome [2]?
**A.** inactive

**Q.** What about the outcome [3] of the same compound?
**A.** inactive

**Q.** What about the outcome [4] of the same compound?
**A.** inactive

**Q.** What about the outcome [5] of the same compound?
**A.** inactive

**Q.** For `Cc1cccc(C)c1O`, which outcome [1] is on record?
**A.** inactive

**Q.** And the outcome [2]?
**A.** inactive

**Q.** What about the outcome [3] of the same compound?
**A.** inactive

**Q.** With `CC(C)(C)c1cc(O)c(C(C)(C)C)cc1O` as the compound, how does the outcome [1] read?
**A.** inactive

**Q.** And the outcome [2]?
**A.** inactive

**Q.** And the outcome [4]?
**A.** inactive

**Q.** What about the AC50 [6] of the same compound?
**A.** 18.3 µM (active)

**Q.** What about the AC50 [7] of the same compound?
**A.** 36.7 µM (active)

**Q.** And the outcome [8]?
**A.** inactive

**Q.** What about the outcome [9] of the same compound?
**A.** inactive

**Q.** And the AC50 [5]?
**A.** 25.9 µM (active)

**Q.** With `COCCOCCOC` as the compound, how does the outcome [1] read?
**A.** inactive

**Q.** And the outcome [2]?
**A.** inactive

**Q.** What about the outcome [4] of the same compound?
**A.** inactive

**Q.** Which outcome [2] does the source give for `COc1ccc2c(c1)c(CC(=O)O)c(C)n2C(=O)c1ccc(Cl)cc1` here?
**A.** inactive

**Q.** And the outcome [3]?
**A.** inactive

**Q.** What about the outcome [4] of the same compound?
**A.** inactive

**Q.** What about the AC50 [6] of the same compound?
**A.** 13.4 µM (active)

**Q.** And the outcome [7]?
**A.** inactive

**Q.** What about the outcome [8] of the same compound?
**A.** inactive

**Q.** And the outcome [9]?
**A.** inactive

**Q.** And the outcome [5]?
**A.** inactive

**Q.** With `CCCCC(CC)COC(=O)CC(C(=O)OCC(CC)CCCC)S(=O)(=O)O` (stereo unspecified) as the compound, how does the AC50 (DIO1 (gene 1733)) read?
**A.** 96.2 µM (active)

**Q.** What about the outcome [6] of the same compound?
**A.** inactive

**Q.** What about the AC50 [7] of the same compound?
**A.** 85.2 µM (active)

**Q.** What about the outcome [8] of the same compound?
**A.** inactive

**Q.** And the AC50 [9]?
**A.** 56.1 µM (active)

**Q.** What does the source list for `Cc1cccc([N+](=O)[O-])c1C`?
**A.** outcome [1]: inactive; outcome [3]: inactive; outcome [4]: inactive

**Q.** For `COc1ccc(S(=O)(=O)N2C(=O)[C@@](c3ccccc3OC)(N3C[C@H](O)C[C@H]3C(=O)N(C)C)c3cc(Cl)ccc32)c(OC)c1`, which outcome [1] is on record?
**A.** inactive

**Q.** And the outcome [2]?
**A.** inactive

**Q.** What about the outcome [3] of the same compound?
**A.** inactive

**Q.** And the outcome [4]?
**A.** inactive

**Q.** What about the outcome [7] of the same compound?
**A.** inactive

**Q.** And the outcome [8]?
**A.** inactive

**Q.** What about the AC50 [5] of the same compound?
**A.** 31.8 µM (active)

**Q.** What does the source list for `COc1ccc(C)cc1N`?
**A.** outcome [1]: inactive; outcome [3]: inactive

**Q.** Which AC50 [1] does the source give for `CN[C@H]1CC[C@@H](c2ccc(Cl)c(Cl)c2)c2ccc(S(N)(=O)=O)cc21` here?
**A.** 50 µM (active)

**Q.** And the AC50 [2]?
**A.** 12.8 µM (active)

**Q.** What about the outcome [3] of the same compound?
**A.** inactive

**Q.** What about the outcome [4] of the same compound?
**A.** inactive

**Q.** What about the AC50 [6] of the same compound?
**A.** 25.6 µM (active)

**Q.** And the outcome [7]?
**A.** inactive

**Q.** And the outcome [8]?
**A.** inactive

**Q.** What about the outcome [9] of the same compound?
**A.** inactive

**Q.** And the outcome [5]?
**A.** inactive

**Q.** With `Cc1cc(NC(=O)C(=O)O)cc(C)c1Oc1ccc(O)c2c1CCC2` as the compound, how does the outcome [3] read?
**A.** inactive

**Q.** What about the outcome [4] of the same compound?
**A.** inactive

**Q.** Which outcome [4] does the source give for `Cc1cccc(Nc2cc(Cl)nc(SCC(=O)O)n2)c1C` here?
**A.** inactive
